63 compounds from PubChem BioAssay (Tox21) can be followed below.

A short description of test [1]: cAMP Responsive Elements (CRE) small molecule antagonists, cell-based qHTS assay: qHTS cell viability counter screen (AID 2060913). Note: nearly all actives have a fitted effect of over 40% in size. The essentials:
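Steps: cells plated and held 18 hrs at 37 C/5% CO2; compounds and NKH477 (0.25 uM final) added; 3 hrs incubation; reporter substrate read; CellTiter-Glo added to measure cytotoxicity by luminescence.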
A general note: In qHTS, concentration-response curves come from the screen itself.

A short description of test [2]: cAMP Responsive Elements (CRE) small molecule agonists, cell-based qHTS assay: qHTS cell viability counter screen (AID 2060914). Note: nearly all actives have a fitted effect of over 50% in size. The essentials: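 Cytotoxicity counter screen multiplexed with the CRE-bla reporter assay in HEK 293T cells: 3 h compound exposure at 37 °C, followed by CellTiter-Glo luminescence measured in the same wells.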

Inconclusive results are not listed. A number with no mark means an inactive call. Active and inactive are the calls of the source. Calls come from the whole dose curve; as a rule, active = well fitted cell-killing curve with a large enough effect in the repeat runs; inconclusive = weak or mixed curves, or effect the other way; inactive = flat fitted curve, though single readings scatter.
% is set by controls: 0 for no effect and ±100 for the full control effect.

As to `CCN1CCC[C@H]1CNC(=O)c1cc(S(N)(=O)=O)ccc1OC`, the Potency entry in test [1] and in test [2] was “inactive” each time.

Regarding `O=C(c1ccccc1)C(O)c1ccccc1` (stereo unspecified), the Potency entry in test [1] and in test [2] was “inactive” in each case.

Take `C=C(C)C(=O)OCCOc1ccccc1`: the Potency entry in test [1] and in test [2] was “inactive” in each case.

Consider `C=C[Si](OC(C)=O)(OC(C)=O)OC(C)=O`, for which the Potency entry in test [1] and in test [2] was “inactive” each time.

Turning to `O=[N+]([O-])c1ccc(CCO)cc1`, the Potency entry in test [1] and in test [2] was “inactive” throughout.

Turning to `CCCCCCCCCCCCOCC1CO1` (stereo unspecified), the Potency entry in test [1] and in test [2] was “inactive” in each case.

Turning to `N[C@@H](CCC(=O)Nc1ccc([N+](=O)[O-])cc1)C(=O)O`, the Potency result in test [1] and in test [2] was “inactive” each time.

In the case of `c1ccc(-c2ccc(C(c3ccccc3)n3ccnc3)cc2)cc1` (stereo unspecified), the Potency entry in test [1] and in test [2] was “inactive” throughout.

Consider `Brc1cc(Br)cc(Br)c1`, for which the Potency result in test [1] and in test [2] was “inactive” throughout.

On to `O=C1c2ccccc2CCc2ccccc21`, for which the Potency entry in test [1] and in test [2] was “inactive” in each case.

As for `O=S(=O)(O)c1ccc2cc(O)ccc2c1`, the Potency entry in test [1] and in test [2] was “inactive” each time.

As for `C1CCC2OC2C1` (stereo unspecified), the Potency entry in test [1] and in test [2] was “inactive” throughout.

Turning to `Cc1ccc(S)cc1`, the Potency entry in test [1] and in test [2] was “inactive” throughout.

In the case of `CCc1ncc(C)[nH]1`, the Potency result in test [1] and in test [2] was “inactive” in each case.

As for `O=c1cc(CO)occ1O`, the Potency entry in test [1] and in test [2] was “inactive” each time.

Regarding `Oc1ccccc1Cc1ccccc1O`, the Potency result in test [1] and in test [2] was “inactive” each time.

In the case of `CC[C@H]1OC(=O)[C@H](C)[C@@H](O[C@H]2C[C@@](C)(OC)[C@@H](O)[C@H](C)O2)[C@H](C)[C@@H](O[C@@H]2O[C@H](C)C[C@H](N(C)C)[C@H]2O)[C@](C)(O)C[C@@H](C)CN(C)[C@H](C)[C@@H](O)[C@]1(C)O`, the Potency result in test [1] and in test [2] was “inactive” each time.

In the case of `O=c1[nH]c(=O)c2[nH]c(=O)[nH]c2[nH]1`, in test [1], the viability change, negative = cytotoxic was -5.49% [at 8.39 µM]. In test [2], the activity change, negative = cytotoxicity was 8.03% [at 8.39 µM].

For the compound `Cc1nc(-c2ccc(OCC(C)C)c(C#N)c2)sc1C(=O)O`, the Potency result in test [1] and in test [2] was “inactive” throughout.

As for `CCCNC(C)C(=O)Nc1c(C)csc1C(=O)OC` (stereo unspecified), the Potency entry in test [1] and in test [2] was “inactive” each time.

Take `CC1=C(/C=C/C(C)=C/C=C/C(C)=C\C=O)C(C)(C)CCC1`: the Potency entry in test [1] and in test [2] was “inactive” each time.

Consider `CCC(=O)O[C@H]1[C@H](O[C@@H]2[C@@H](C)[C@H](O[C@H]3C[C@@](C)(OC)[C@@H](O)[C@H](C)O3)[C@@H](C)C(=O)O[C@H](CC)[C@@](C)(O)[C@H](O)[C@@H](C)C(=O)[C@H](C)C[C@@]2(C)O)O[C@H](C)C[C@@H]1N(C)C`, for which the Potency entry in test [1] and in test [2] was “inactive” throughout.

On to `CCC1(c2ccccc2)C(=O)NCNC1=O`, for which the Potency result in test [1] and in test [2] was “inactive” each time.

As for `Cc1ccc(NC(=O)N(C)C)cc1NC(=O)N(C)C`, the Potency entry in test [1] and in test [2] was “inactive” each time.

Consider `CC/C=C(\C)C=O`, for which the Potency result in test [1] and in test [2] was “inactive” in each case.

On to `C=C(C)[C@@H]1CC[C@@H](C)C[C@@H]1O`, for which the Potency result in test [1] and in test [2] was “inactive” in each case.

On to `CC[N+](CC)(CC(=O)Nc1c(C)cccc1C)Cc1ccccc1` (tested in a mixture with another compound), for which the Potency result in test [1] and in test [2] was “inactive” in each case.

As for `O=C1CCN(c2ccccc2)N1`, the Potency result in test [1] and in test [2] was “inactive” in each case.

In the case of `CNS(=O)(=O)CCc1ccc2[nH]cc(C3CCN(C)CC3)c2c1`, the Potency entry in test [1] and in test [2] was “inactive” throughout.

For the compound `C/C=C/C(=O)CC`, the viability change, negative = cytotoxic in test [1] is 6.92% [at 18.9 µM]. Moreover, in test [2], the activity change, negative = cytotoxicity was 7.79% [at 18.9 µM].

With `O=[N+]([O-])c1ccc(Oc2ccc([N+](=O)[O-])cc2)cc1`, the Potency entry in test [1] and in test [2] was “inactive” throughout.

As to `CC1(C)C2=CCCC(C)(C)[C@]23CC[C@H]1C3`, the Potency result in test [1] and in test [2] was “inactive” throughout.

For `CCC1=C(C)CN(C(=O)NCCc2ccc(S(=O)(=O)NC(=O)NC3CCC(C)CC3)cc2)C1=O` (stereo unspecified), the Potency result in test [1] and in test [2] was “inactive” each time.

For `O=C=Nc1cccc(C(F)(F)F)c1`, the Potency entry in test [1] and in test [2] was “inactive” in each case.

As to `C=Cc1ccccn1`, the Potency result in test [1] and in test [2] was “inactive” each time.

For the compound `COc1cc([C@H]2Oc3cc([C@H]4Oc5cc(O)cc(O)c5C(=O)[C@@H]4O)ccc3O[C@@H]2CO)ccc1O`, the Potency entry in test [1] and in test [2] was “inactive” in each case.

Regarding `CC(=O)c1ccc(OCC(=O)N2CCCCC2)cc1`, the Potency result in test [1] and in test [2] was “inactive” in each case.

As for `CO/N=C(/C(=O)N[C@@H]1C(=O)N2C(C(=O)[O-])=C(C[n+]3ccn4ncccc43)CS[C@H]12)c1nsc(N)n1`, the Potency result in test [1] and in test [2] was “inactive” in each case.

Take `O=[N+]([O-])c1cccc(I)c1`: the Potency entry in test [1] and in test [2] was “inactive” each time.

Consider `O=C(O)c1cc(C(=O)O)cc(C(=O)O)c1`, for which the Potency entry in test [1] and in test [2] was “inactive” throughout.

For `CC(=O)OCC(=O)[C@@]1(OC(C)=O)[C@@H](C)C[C@H]2[C@@H]3C[C@H](F)C4=CC(=O)C=C[C@]4(C)[C@@]3(F)[C@@H](O)C[C@@]21C`, the Potency entry in test [1] and in test [2] was “inactive” in each case.

`CC(=O)N[C@@H](CCC(=O)O)C(=O)O`: the Potency entry in test [1] and in test [2] was “inactive” in each case.

For the compound `Cc1cc2c(cc1C(F)(F)F)N(C(=O)Nc1ccc(Oc3cccnc3C)nc1)CC2`, the Potency result in test [1] and in test [2] was “inactive” each time.

With `CC(=O)Nc1ccc(C(=O)O)cc1`, the Potency entry in test [1] and in test [2] was “inactive” each time.

In the case of `Cc1cccc(Nc2cc(Cl)nc(SCC(=O)O)n2)c1C`, the Potency entry in test [1] and in test [2] was “inactive” throughout.

As for `CCOC(=O)/C=C/c1ccccc1`, the Potency entry in test [1] and in test [2] was “inactive” in each case.

As to `CC(C)(C)c1ccc(C(O)CCCN2CCC(C(O)(c3ccccc3)c3ccccc3)CC2)cc1` (stereo unspecified), the Potency result in test [1] and in test [2] was “inactive” throughout.

For `c1cc2c3c(c1)ccc1cccc(c13)C2`, the Potency result in test [1] and in test [2] was “inactive” each time.

Turning to `Nc1ccc(NC(=O)c2ccc(N)cc2)cc1`, the Potency entry in test [1] and in test [2] was “inactive” in each case.

Take `[Ca+2]`: the Potency result in test [1] and in test [2] was “inactive” each time.

In the case of `Oc1ccc2c(c1)CCC2`, the Potency result in test [1] and in test [2] was “inactive” each time.

Regarding `C[C@@]12CCC[C@H]1[C@@H]1CC[C@H]3C[C@@H](O)CC[C@]3(C)[C@H]1CC2`, the Potency entry in test [1] and in test [2] was “inactive” each time.

Regarding `CN(C)CCC=C1c2ccccc2CCc2ccccc21`, the Potency entry in test [1] and in test [2] was “inactive” throughout.

In the case of `Nc1cc(N)cc(C(=O)O)c1`, the Potency result in test [1] and in test [2] was “inactive” throughout.

`CN1Cc2cc(C(=O)N3CCC(C4CCNCC4)CC3)ccc2N[C@@H](CC(=O)O)C1=O`: the Potency entry in test [1] and in test [2] was “inactive” throughout.

In the case of `C=CC(=O)NCOCCCC`, the Potency entry in test [1] and in test [2] was “inactive” throughout.

For the compound `CC(=O)c1cccnc1`, the Potency entry in test [1] and in test [2] was “inactive” throughout.

With `Cc1cc(Nc2ccc(O)cc2)ccc1N`, the Potency entry in test [1] and in test [2] was “inactive” throughout.

Regarding `CC1(C)[C@@H](OC(=O)CCC(=O)O)CC[C@]2(C)[C@H]3C(=O)C=C4[C@@H]5C[C@@](C)(C(=O)O)CC[C@]5(C)CC[C@@]4(C)[C@]3(C)CC[C@@H]12`, the Potency entry in test [1] and in test [2] was “inactive” each time.

For the compound `Cc1ccc2oc(=O)ccc2c1`, the Potency result in test [1] and in test [2] was “inactive” in each case.

`ClC(Cl)Cl`: the Potency result in test [1] and in test [2] was “inactive” throughout.

For `COc1cccc(OC)c1`, the Potency entry in test [1] and in test [2] was “inactive” throughout.

With `COC(=O)CCCCCCCC(=O)OC`, the Potency entry in test [1] and in test [2] was “inactive” each time.
